This is a sample that favours compounds with a hit; in the whole collection about 2.9% have one here.
EBV LMP1 NFkB = EBV LMP1-driven NF-kappaB luciferase reporter inhibitors, primary screen, cell-based, luminescence, single point; LMP1-induced NF-kappaB luciferase reporter cells; inhibition, % at 12.5 µM; hit rate 0.69% among 350,000; AID 504558, 2011; in the data active = inhibition above about 41%; inconclusive = no clear call, values can overlap the other calls;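 note: 0% = neutral control wells and 100% = reference inhibitor control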
CF NFkB inh = inhibitors of PAF-induced NF-kB signaling, primary screen, cell-based, GFP fluorescence, uHTS. KKLEB NF-kB-GFP reporter, GFP fluorescence overnight. inhibition, % at 5 µM. hit rate 0.86% among 360,000. AID 588850, 2011;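 active = at least 50% inhibition at 5 µM, scaled per plate between neutral and stimulator controls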;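 note: PAF is a Pseudomonas aeruginosa culture filtrate used as stimulus; plate controls were PAF-stimulated DMSO wells for no effect and unstimulated DMSO wells for full effect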
HIF-2a inh = HIF-2a reporter inhibitors, primary screen, luminescence, 786-0 RCC cells; 786-0 RCC cells HIF-2a reporter, luciferase luminescence, overnight; inhibition, % at 18.8 µM; AID 624352, 2012; hit rate 0.72% among 360,000;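 active = inhibition of the luminescence signal of 40% or more relative to plate controls, in a single-dose primary screen at 18.75 µM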
Shn3 inh set2 = reduction of Shn3 3'UTR firefly luciferase signal, primary screen, Schnurri-3 inhibitor project, cell-based, Clone20 osteoblasts, set 2; inhibition, % at 12.5 µM; AID 588674, 2011; Clone20 osteoblast Shn3 3'UTR firefly luciferase, 24 h; hit rate 0.52% among 360,000;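 active = mean inhibition of at least 75% with every replicate also reaching 75%; inconclusive = mean inhibition at least 75% but some replicate below; inactive = mean inhibition below 75%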;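 note: 0% = median of neutral control wells and 100% = pilot-screen positive control compound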
KKLEB cytotox = cytotoxicity in KKLEB CF airway cells, primary screen, cytotoxicity control for CF NF-kB inhibitor project, cell-based, uHTS, fluorescence assay plates; KKLEB CF airway cells viability, ATPlite luminescence, overnight; hits give low values; cells stimulated with P. aeruginosa culture filtrate; activity change (cytotoxicity), % at 5 µM; hit rate 0.36% among 360,000;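 active = corrected activity change at or below -50% at 5 µM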
Peg3 prom inh-1 = Peg3 promoter-driven luciferase inhibitors, primary screen, cell-based, HeLa, luciferase luminescence. HeLa PEG-Prom luciferase reporter, overnight. hit rate 1.7% among 360,000. inhibition, % at 20 µM;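 active = inhibition of at least 50% at 20 µM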
Peg3 prom inh-2 = Peg3 promoter reporter inhibitors, retest, confirmation, cell-based, HeLa, luciferase reporter, single concentration; hit rate 84% among 1,300; HeLa PEG-Prom luciferase reporter, luminescence, overnight; AID 602417, 2012; shares compounds with Peg3 prom inh-1; inhibition, % at 20 µM;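 active = at 20 µM dose, 40% or more inhibition averaged across four replicates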
An asterisk follows results filed as active; u = inconclusive; x = no result given.

SMILES	EBV LMP1 NFkB	CF NFkB inh	HIF-2a inh	Shn3 inh set2	KKLEB cytotox	Peg3 prom inh-1	Peg3 prom inh-2
CC(/C=C/c1ccccc1)=N/NC(=O)c1cc([N+](=O)[O-])cc([N+](=O)[O-])c1	28	17	13	3	4	51*	51*
O=S(=O)(/N=C(/Sc1ccccc1)c1ccccc1)c1ccccc1	6	-6	22	-36	-5	60*	75*
O=C(Cc1ccc2c(c1)CCCC2)Nc1ccc2ccccc2c1	-4	8	-165	-30	5	-195	x
CC(C)CC(=NNC(=O)c1ccncc1)c1cc(Cl)ccc1O	73*	34	14	85*	-8	64*	73*
CCC(=O)NC(c1cccs1)c1cc(Cl)c2cccnc2c1O (stereo unspecified)	21	-1	21	73	7	56*	58*
CC(C)CCCCCCCCCCCCC(=O)NCC(=O)NC1C(O)C(O)C(Nc2ncnc3nc[nH]c23)OC1C(O)CO (stereo unspecified)	88*	90*	69*	97*	-34	100*	99*
Oc1ccc(/C=N/Nc2ccnc3cc(Cl)ccc23)c(O)c1	-2	-47	-227	x	21	28	x
Cc1ccccc1C(=O)NC(=S)Nc1ccc2[nH]c(=O)[nH]c2c1	14	12	-5	12	6	5	x
CC1CCCC(C)N1C(=C(Cl)Cl)C(=C1SCCS1)[N+](=O)[O-] (stereo unspecified)	2	26	30	39	-28	71*	59*
Cc1ccc2[nH]c(=O)c(C3C(C#N)=C(N)Oc4c3ccc3cccnc43)cc2c1 (stereo unspecified)	22	-23	10	51	8	50*	48*
OC1(c2ccc(Cl)c(Cl)c2)C[n+]2ccccc2N1Cc1ccccc1 (stereo unspecified)	-1	26	-13	45	-5	95*	90*
CN(C)CCNc1ncnc2c1sc1nc(N3CCCC3)c3c(c12)CC(C)(C)OC3	-11	16	24	4	-16	57*	67*
CCN(Cc1ccccc1)C(=O)C1CCN(S(=O)(=O)c2ccc3c(c2)OCCO3)CC1	-5	3	8	11	1	11	x
Cc1c(CCOC(=O)C23CC4CC(CC(C)(C4)C2)C3)sc[n+]1CC(=O)c1ccccc1	-6	4	15	14	-14	54*	91*
CC1CCCCN1S(=O)(=O)c1ccc(C(=O)N(CCCN(C)C)c2nc3ccc(Br)cc3s2)cc1 (stereo unspecified)	5	8	-27	-10	-27	81*	93*
Cc1nc(C)c(C(=O)N/N=C/c2cc(Br)ccc2O)s1	21	4	7	x	4	50*	61*
CCC(C)n1cnc2c(c1=O)c1nc3ccccc3nc1n2-c1ccc2c(c1)OCCO2 (stereo unspecified)	-3	9	-7	28	-17	56*	18
CN=c1scc(-c2cccs2)n1/N=C/c1ccccc1O	85*	-10	90*	90*	-69*	91*	95*
COc1cc(SC)ccc1C(=O)Nc1nccs1	2	-9	-84	-8	-22	-117	x
Cc1ccc(S(=O)(=O)NC(=NCC(=O)O)c2ccc(F)cc2)cc1	1	14	9	-7	-7	1	x
CCOc1ccc(NC(=O)Nc2cccc(C(=O)O)c2)cc1	81*	-15	88*	79	-1	85*	75*
COc1cc(CNCCN2CCOCC2)ccc1OCc1ccc(Cl)cc1Cl	-12	12	7	3	-4	57*	79*
Cc1cccc(NC(=O)NC2CCCc3ccccc32)c1 (stereo unspecified)	14	7	-16	10	1	-19	x
Cc1[nH]n(-c2nc(-c3ccc(Cl)cc3)cs2)c(=O)c1N=Nc1ccc(O)cc1	-42	17	-104	90*	-3	54*	-42
COc1cc(C(=O)N/N=C(\c2ccccc2)c2ccccn2)cc(OC)c1OC	23	16	29	89*	2	107*	81*
SMILES	EBV LMP1 NFkB	CF NFkB inh	HIF-2a inh	Shn3 inh set2	KKLEB cytotox	Peg3 prom inh-1	Peg3 prom inh-2
O=C(c1ccco1)N1CCN(C(c2ccccc2Cl)c2nnnn2Cc2cccs2)CC1 (stereo unspecified)	6	9	19	0	-6	52*	58*
O=C(Cc1ccccc1F)Nc1cc(S(=O)(=O)N2CCOCC2)ccc1N1CCCC1	x	4	3	10	-11	7	x
COCCN1C(=O)CCC1(C)c1nnnn1-c1ccc2ccccc2c1 (stereo unspecified)	x	x	1	x	x	x	x
CN(C)CCCN(C(=O)c1ccc(S(=O)(=O)N(C)Cc2ccccc2)cc1)c1nc2cc3c(cc2s1)OCO3	-4	17	5	-24	-29	68*	89*
C=CCOc1cccn2c(N(C)C(=O)c3ccccc3F)c(CC)nc12	x	-7	8	0	-5	-1	x
CCCc1nc2oc3c(Cl)ncnc3c2c2c1CCCC2	-4	6	20	7	-8	99*	34
Cc1c(C(=O)N2CCCCC2)c(S(=O)(=O)N2CCN(c3ccccc3F)CC2)c(C)n1C	-1	9	4	-13	-5	13	x
Cc1ccc(NC(=O)C2CCN(S(=O)(=O)c3ccc4c(c3)NC(=O)C(C)S4)CC2)c(C)c1 (stereo unspecified)	9	3	-9	43	-4	-6	x
COc1ccc(C(O)(CC(C)C)C(CN2CCOCC2)c2ccccc2)cc1 (stereo unspecified)	-6	6	-2	6	5	71*	73*
COc1cccc(C2=Cc3ccc(F)cc3C(CC(C)=O)N2c2ccc(-c3cncnc3)cc2)c1 (stereo unspecified)	x	x	24	x	x	x	x
COc1cc(/C=C2/SC(=S)N(Cc3ccccc3)C2=O)ccc1OS(C)(=O)=O	39	2	-93	-3	-6	-56	x
CCOc1cc(/C=C2\C(=O)ON=C2c2ccccc2)ccc1OC	7	-6	12	64	2	38	x
O=c1c(-c2ccccc2)nc2ccccc2n1C(CCc1ccccc1)c1nc2ccccc2[nH]1 (stereo unspecified)	x	x	-1	x	x	x	x

Assay outcomes from PubChem.
